# From PubChem BioAssay
# The entries come from a sample that favours hits as a whole.
# 12-LOX inh – Primary qHTS assay for inhibitors of human arachidonate 12S-lipoxygenase (ALOX12): Round 2; Potency, µM (series often up to 108 µM), inactives show top-dose activity change, negative = inhibition, usual class: inhibitors; purified 12hLO, xylenol orange hydroperoxide absorbance; Polyunsaturated fatty acid lipoxygenase ALOX12 (Homo sapiens), P18054; hit rate 1.1% among 580,000; further: on the % scale 0 is the no-effect control and ±100 the full control effect
# Target sequence (P18054 whole entry, looked up): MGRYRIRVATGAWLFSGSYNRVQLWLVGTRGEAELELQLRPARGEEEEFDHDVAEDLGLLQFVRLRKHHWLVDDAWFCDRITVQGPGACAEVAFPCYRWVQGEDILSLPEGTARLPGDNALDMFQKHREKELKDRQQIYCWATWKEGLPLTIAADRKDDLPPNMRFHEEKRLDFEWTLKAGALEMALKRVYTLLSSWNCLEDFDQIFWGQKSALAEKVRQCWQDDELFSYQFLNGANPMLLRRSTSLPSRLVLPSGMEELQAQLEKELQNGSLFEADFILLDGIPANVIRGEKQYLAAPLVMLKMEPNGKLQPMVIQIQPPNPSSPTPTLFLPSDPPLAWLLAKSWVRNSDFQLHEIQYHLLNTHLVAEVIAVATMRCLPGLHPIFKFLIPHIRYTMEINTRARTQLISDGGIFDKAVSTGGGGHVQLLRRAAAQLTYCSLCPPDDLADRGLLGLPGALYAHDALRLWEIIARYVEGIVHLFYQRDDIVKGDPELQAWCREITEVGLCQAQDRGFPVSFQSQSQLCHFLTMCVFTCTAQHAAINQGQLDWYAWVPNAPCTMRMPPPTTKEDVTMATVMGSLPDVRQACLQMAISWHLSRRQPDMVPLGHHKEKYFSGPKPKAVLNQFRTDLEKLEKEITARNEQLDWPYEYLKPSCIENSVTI
#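 Purified human 12hLO at 150 nM in 25 mM Hepes, 0.01% Triton X-100, pH 7.0, preincubated 15 min at room temperature with compound. Reaction started with 40 uM arachidonic acid, 30 min at room temperature. Hydroperoxide measured by Fe-xylenol orange, 573/405 nm absorbance ratio.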
# Sfp PPTase inh – qHTS Assay for Inhibitors of Bacillus subtilis Sfp phosphopantetheinyl transferase (PPTase); 4'-phosphopantetheinyl transferase ffp (Bacillus subtilis), Q9F4F7; Biochemical Sfp PPTase activity, qHTS; Potency, µM, for the others: largest response in the series, negative = inhibition, usual class: inhibitors; hit rate 3.5% among 310,000; AID 1490, 2009;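 further: the enzyme is Sfp with the accession as filed and its product quenches rhodamine fluorescence; 0% = enzyme reaction without inhibitor and -100% = no enzyme wells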
#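 Step 1, compound plus 15 nM Sfp-PPTase, 15 min, room temperature. Step 2, add rhodamine-CoA (5 uM) and BHQ-2-YbbR (12.5 uM). Step 3, read 525/598 nm fluorescence at 0 and 30 min.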
# G9a block – qHTS Assay for Inhibitors of Histone Lysine Methyltransferase G9a | Histone-lysine N-methyltransferase EHMT2 (Homo sapiens), Q96KQ7 | G9a H3K9 monomethylation, AlphaScreen, 2 h | Potency, µM (titrated, usually from 102 µM), inactives show top-dose activity, negative = inhibition, most hits filed as inhibitors | hit rate 8.8% among 350,000; further: on the % scale 0 is the no-effect control and ±100 the full control effect; nearly all actives have a fitted effect of over 75% in size
#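 Quantitative HTS format: methyltransferase activity on a biotin-tagged H3K9 peptide is measured by AlphaScreen, using a rabbit anti-monomethyl-H3K9 antibody with streptavidin donor and anti-IgG acceptor beads. Final levels are 20 nM enzyme, 500 nM peptide, 20 uM SAM; 2 h RT.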
# Glioma ERSR ind – qHTS for Inducers of the Endoplasmic Reticulum Stress Response (ERSR) in Human Glioma: qHTS; hit rate 0.02% among 420,000; U87-MG GRP78 promoter luciferase reporter, 16 h; Potency, µM, inactives show at the top dose activation, hits mostly activators; AID 602332, 2012; further: series mostly up to about 76 µM; % of control where 0% means no effect; nearly all actives have a fitted effect of over 35% in size
#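 Stably transfected U87-MG human glioma cells carrying a GRP78-based luminescent sensor were seeded at 1000 cells/well, pin-dosed with compounds and incubated 16 h. Luciferase reagent was then added, and end-point luminescence was read after 10 min at room temperature.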
# VDR inhibitor – Inhibitors of the vitamin D receptor (VDR): qHTS; Vitamin D3 receptor (Homo sapiens), P11473; hit rate 0.93% among 400,000; VDR-SRC2-3 peptide fluorescence polarization, 2 h; Potency, µM, without a hit: max response, negative = inhibition, hits mostly inhibitors; AID 504847, 2011; further: on the % scale 0 is the no-effect control and ±100 the full control effect
#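 Fluorescence polarization assay measuring small-molecule disruption of VDR binding to the coregulator peptide SRC2-3. Compounds were pin-transferred (23 nl) into the reagent mix and incubated 2 h at room temperature before reading.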
# Active calls of the source: *; ? = inconclusive; . = not tested or not shown; [ ] = remark or other dose. The call rests on the fitted dose curve; in most records, active means well fitted curve in the direction sought with a large enough effect; inconclusive means small, poorly fitted or top-dose-only effect, or another doubt; inactive means no such curve, though single readings can be large; an effect the other way counts as inactive or inconclusive. Potency means the concentration at half of the fitted maximal effect.
SMILES,12-LOX inh,Sfp PPTase inh,G9a block,Glioma ERSR ind,VDR inhibitor
CC(/C=C1\SC(=S)N(C(C(=O)O)c2ccccc2)C1=O)=C\c1ccccc1 (configuration not stated),?,-12%,.,-4%,-17%
CN1C(=O)/C(=C2\SC(N)=NC2=O)c2ccccc21,?,56µM*,?,-3%,-4%
COc1cc(CN(CC2CCCO2)C(=O)COc2ccc(Br)cc2)cc(OC)c1OC (configuration not stated),9%,.,.,.,.
Cc1cc(=O)n2c3c(sc2n1)C(=O)N(Cc1ccccc1)C3=O,.,13µM*,6.3µM*,.,.
COc1ccc(NC(=O)CNS(=O)(=O)c2ccc(Cl)cc2)cc1OC,2%,18%,-12%,-3%,-4%
Clc1ccc(C2C3=C(Nc4ncnn42)c2ccccc2CC3)cc1 (configuration not stated),.,-13%,-45%[12.7 µM],.,.
CC(C)(C)c1ccc(C(=O)NC(=S)NNC(=O)c2cccs2)cc1,40µM*,-26%,40µM*,14µM*,-12%
COc1cc2ncnc(NCc3cc(F)ccc3F)c2cc1OC,-13%,15%,12%[2.33 µM],-4%,-24%
c1cc(OCCCN2CCCCC2)ccc1CN1CCCCC1,-28%,5%,6%,-10%,9%
Cc1cccc(/C=N/NC(=O)CCc2ccccc2)c1,-25%,.,.,.,.
O=C(CCN1C(=O)/C(=C\c2ccccc2F)SC1=S)Nc1ccc(C(=O)O)c(O)c1,?,4%,79µM*,.,.
COc1ccc(C)cc1NC(=O)c1ccc(OC(F)F)cc1,7%,6%,45%,-2%,-11%
O=C(Nc1c(-c2ccccc2)nc2sccn12)c1cccc(S(=O)(=O)N2CCCC2)c1,2%,.,.,.,.
COc1ccc(CC(=O)NCc2n[nH]c(=S)n2-c2ccccc2OC)cc1,-21%,11%,35µM*,0%,-10%
COc1ncccc1-c1cnc2[nH]cc(CC(=O)NC(C)C)c2c1,13%[176 µM],.,.,.,.
COc1ccc(S(=O)(=O)N(Cc2ccc(OC)c(OC)c2)Cc2ccco2)cc1,?,17%,50µM*,-2%,7%
O=C(O)COc1ccccc1/C=N/NC(=O)c1cccc(S(=O)(=O)N2CCOCC2)c1,-5%,?,14µM*,-2%,?
COc1ccc([C@H]2CC(=O)C=C(/C=C/Cc3ccccc3)C2)cc1,-14%,.,13%[2.33 µM],?,79µM*
Cc1ccc(CNS(=O)(=O)c2ccc(F)c(F)c2)n1C,?,5%,45µM*,-4%,-8%
COc1ccc(CCNC(=S)NCc2ccc(Cl)c(Cl)c2)cc1OC,45µM*,12%,23%[59 µM],1%,-13%
COCCNC(=O)c1coc(COc2ccc3c(c2)C(c2ccc(F)cc2)N(C(=O)C(C)C)CC3)n1 (configuration not stated),18%,.,.,.,.
O=c1c2ccccc2nnn1CSc1nc2ccccc2c(=O)n1CCCO,-2%,2%,-31%,-1%,16%
COc1ccc(Oc2coc3cc(OCC#N)ccc3c2=O)cc1,2%,.,.,.,.
CN(C)c1ccc(CNC(=O)c2ccc(CNc3c(N4CCCCC4)c(=O)c3=O)cc2)cc1,9%[57.4 µM],5%,45µM*,-2%,-2%
COc1ccc(/C=N/Nc2nc3ccccc3o2)cc1O,-9%,?,40µM*,-11%,-9%
SMILES,12-LOX inh,Sfp PPTase inh,G9a block,Glioma ERSR ind,VDR inhibitor
CN1CC(=O)N(C2CCNCC2)Cc2c(NC3CCCCC3O)ncnc21 (configuration not stated),11µM*,.,.,.,.
CN(C)S(=O)(=O)c1cccc(-c2nnc(SCc3cc(Cl)cc4c3OCOC4)n2N)c1,?,32µM*,8.9µM*,-3%,?
CCOC(=O)N1CCN(C(=O)CSc2nc(-c3cccc(C)c3)ns2)CC1,?,35µM*,32µM*,-2%,?
COCCOC(=O)C1=C(C)N=C2SC=C(CC(=O)NC3CC3)N2C1c1ccccc1C (configuration not stated),65%,.,.,.,.
COc1cc(/C=C/C2=Nc3ccccc3SC(C)(C)C2)ccc1O,16µM*,.,.,.,.
O=[N+]([O-])c1cccc(/C([O-])=C(/C(=S)Nc2cccc3ccccc23)[n+]2ccccc2)c1,-29%,35µM*,5.6µM*,-2%,3%
COc1cc(/C=C2/SC(=O)NC2=O)ccc1Oc1ccc([N+](=O)[O-])cc1[N+](=O)[O-],0%,50µM*,?,-1%,-20%
Cc1oc(-c2ccc(F)cc2)cc1-c1nn2c(-c3ccco3)nnc2s1,11µM*,.,.,.,.
CC(C)OC(=O)c1c(NC(=O)C2CC=CCC2C(=O)O)sc2c1CCCCC2 (configuration not stated),?,11%,45µM*,-3%,?
CCOc1ccc(-c2[nH]nc3c2C(c2ccc(O)cc2)C(C#N)=C(N)O3)cc1 (configuration not stated),-17%[57.4 µM],6%,-5%[2.33 µM],-1%,-5%
Cc1cc(CNC(=O)c2cccc(F)c2F)c2[nH]c(C)c(C)c2c1,-4%,.,.,.,.
CCN(CCCNC(=O)CNC(=O)c1nn(-c2ccc(OC)cc2)c(=O)c2ccccc12)c1cccc(C)c1,-58%,13%,32µM*,1%,15%
COC(=O)C1=C(C)N=C2SC=C(CC(=O)NCCOc3ccccc3)N2C1c1cccc(OC)c1 (configuration not stated),71%,.,.,.,.
COc1ccc(/C=C/c2cnc3ccccc3n2)cc1OC,.,.,.,-10%,.
O=S(CCO)CCO,-2%,.,.,.,.
COc1ccc(C(C[N+](=O)[O-])c2c(-c3ccccc3)cc3ccccn23)cc1 (configuration not stated),?,11%,?,?,-30%
O=C(NCCN1C(=O)S/C(=C/c2cccnc2)C1=O)c1cccs1,-5%,.,23%[12.7 µM],-3%,-5%
Oc1nc(-c2ccc(Cl)cc2)n2ccncc12,-7%,8%,14µM*,0%,-18%
O=C(NCc1ccc(-n2cccn2)cc1)c1ccc(F)cc1Br,-13%,.,.,.,.
CCOc1ccc(NCc2nc3ccccc3n2CCOc2ccc(C)cc2)cc1,0%,.,14µM*,8%,-8%
C=C(C)CC1Nc2ccccc2NC1CC(=C)C (configuration not stated),28µM*,?,?,0%,-18%
COC(=O)c1cccc(Nc2ncnc3sccc23)c1,2%,-2%,35µM*,0%,3%
CCOC(=O)c1ccc(N/C(=N\S(=O)(=O)c2ccccc2C)c2ccccc2)cc1,0%,20%,12%[12.7 µM],4%,15%
COc1ccc(C2=NS(=O)(=O)N(C)C(C(=O)Nc3ccc4c(c3)OCO4)=C2)cc1OC,3%,10%,35µM*,0%,?
Cc1ccc(-c2nc(=S)c3c(n2Cc2ccco2)CC(C)(C)OC3)cc1,.,56µM*,-26%[0.0925 µM],-5%,?
O=C1C=CC(=O)c2c(O)c(CO)c(CO)c(O)c21,?,.,.,5%,?
Cc1cccc(OCC(=O)N2CCN(C(=O)CCC3CCCC3)CC2)c1,-1%,-24%,-40%,0%,3%
CC(=O)NCCC(=O)Nc1cc(S(=O)(=O)N2CCCCC2)ccc1N1CCN(C)CC1,3%,.,50µM*,-1%,-8%
